# Assay results from paper PMC11062922 (Nature Chemical Biology, 2023).
# Read-outs that look alike come from different tables or passages of the source.
# Key:
# Parameters in all cases: species or system human, MV4-11 + K-562 + COLO205 + SK-N-BE2 + OVCAR-8
# PKN2 = conditions: read-out: apparent Kd, compound concentrations: 100 nM and 1000 nM (sheet 'Samples'), n = 1
# PIK3CG = conditions: read-out: apparent Kd, n = 1
# AXL = conditions: read-out: apparent Kd, n = 1
# CSK = conditions: read-out: apparent Kd, n = 1
# EPHA1 = conditions: read-out: apparent Kd, n = 1
# EPHB3 = conditions: read-out: apparent Kd, n = 1
# FRK = conditions: read-out: apparent Kd, n = 1
# FYN = conditions: read-out: apparent Kd, n = 1
# LYN = conditions: read-out: apparent Kd, n = 1
# MTOR = conditions: read-out: apparent Kd, n = 1
# ULK1 = conditions: read-out: apparent Kd, n = 1
# TGFBR2 = conditions: read-out: apparent Kd, n = 1
# CIT = conditions: read-out: apparent Kd, n = 1
# ROCK1 = conditions: read-out: apparent Kd, n = 1
# CDK2 = conditions: read-out: apparent Kd, compound concentrations: 100 nM and 1000 nM (sheet 'Samples'), n = 1
# PDGFRB = conditions: read-out: apparent Kd; compound concentrations: 100 nM and 1000 nM (sheet 'Samples'), CATDS: 6.5181238774795402E-3; n = 1
# PRKG1 = conditions: read-out: apparent Kd, compound concentrations: 100 nM and 1000 nM (sheet 'Samples'), n = 1
# CDC42BPA = conditions: read-out: apparent Kd; compound concentrations: 100 nM and 1000 nM (sheet 'Samples'), CATDS: 3.9597453798327397E-3; n = 1
# CDC42BPG = conditions: read-out: apparent Kd; compound concentrations: 100 nM and 1000 nM (sheet 'Samples'), CATDS: 5.4078712502347798E-3; n = 1
# CDK9 = conditions: read-out: apparent Kd; compound concentrations: 100 nM and 1000 nM (sheet 'Samples'), CATDS: 4.5836362442514197E-3; n = 1
# [1] = compound concentrations:100 nM and 1000 nM (sheet 'Samples')
smiles,measurement,setting,value
CCOc1nccc2c1nc(-c1nonc1N)n2CC [SB-737198],potency estimated from few doses,PKN2; CATDS: 0.50424526517456403,0.231 µM
CONC1=NC(=O)/C(=C/c2ccc3ncccc3c2)S1 [RO4613269-000],potency estimated from few doses,"PIK3CG; compound concentrations: 100 nM and 1000 nM (sheet 'Samples'), CATDS: 0.172527207279461",0.606 µM
O=C1NC(=O)C(N2CCc3ccccc32)=C1c1ccccc1Cl [SB-373598],potency estimated from few doses,AXL; [1],0.775 µM
same,potency estimated from few doses,CSK; [1],0.273 µM
same,potency estimated from few doses,EPHA1; [1],0.207 µM
same,potency estimated from few doses,EPHB3; [1],0.549 µM
same,potency estimated from few doses,FRK; [1],0.33 µM
same,potency estimated from few doses,FYN; [1],0.25 µM
same,potency estimated from few doses,LYN; [1],0.21 µM
same,potency estimated from few doses,MTOR; [1],0.461 µM
same,potency estimated from few doses,PIK3CG; [1],1.11 µM
same,potency estimated from few doses,ULK1; [1],0.305 µM
Cc1ccc(Nc2ccnc(Nc3ccc4c(c3)CS(=O)(=O)C4)n2)cc1O.Cl [GW579362A],potency estimated from few doses,"TGFBR2; compound concentrations: 100 nM and 1000 nM (sheet 'Samples'), CATDS: 0.33092190258733201",0.0132 µM
Cc1cccc(-c2nc(Nc3ccncc3)c3sccc3n2)n1 [GW869641X],potency estimated from few doses,CIT; [1],1.1 µM
same,potency estimated from few doses,TGFBR2; [1],0.363 µM
Cl.Cl.NCC(C(=O)Nc1cc(Br)c(-c2ccnc3[nH]ccc23)s1)c1ccccc1.NCC(C(=O)Nc1cc(Br)c(-c2ccnc3[nH]ccc23)s1)c1ccccc1 (centres unmarked) [GSK1269851A],potency estimated from few doses,AXL; [1],1.61 µM
same,potency estimated from few doses,CSK; [1],0.674 µM
same,potency estimated from few doses,EPHA1; [1],0.516 µM
same,potency estimated from few doses,EPHB3; [1],1.18 µM
same,potency estimated from few doses,FRK; [1],0.846 µM
same,potency estimated from few doses,FYN; [1],0.68 µM
same,potency estimated from few doses,LYN; [1],0.586 µM
same,potency estimated from few doses,ROCK1; [1],0.894 µM
same,potency estimated from few doses,ULK1; [1],0.705 µM
CCOC(=O)N1CCC(n2cnc(-c3ccc(F)cc3)c2-c2ccnc(N)n2)CC1 [SB-219952],potency estimated from few doses,"AXL; compound concentrations: 100 nM and 1000 nM (sheet 'Samples'), CATDS: 1.0061198930866599E-2",0.853 µM
same,potency estimated from few doses,"CSK; compound concentrations: 100 nM and 1000 nM (sheet 'Samples'), CATDS: 1.06273677269496E-2",0.745 µM
same,potency estimated from few doses,"EPHA1; compound concentrations: 100 nM and 1000 nM (sheet 'Samples'), CATDS: 1.16401500305403E-2",0.603 µM
same,potency estimated from few doses,"EPHB3; compound concentrations: 100 nM and 1000 nM (sheet 'Samples'), CATDS: 9.5797280308489805E-3",0.971 µM
same,potency estimated from few doses,"FRK; compound concentrations: 100 nM and 1000 nM (sheet 'Samples'), CATDS: 9.3147950048740498E-3",1.05 µM
same,potency estimated from few doses,"ULK1; compound concentrations: 100 nM and 1000 nM (sheet 'Samples'), CATDS: 8.7591953148760202E-3",1.26 µM
COc1ccc(Nc2ncc(C#N)c(Nc3ccccc3C(N)=O)n2)cc1N1CCN(C)CC1.Cl [GSK1558669A],potency estimated from few doses,CDK2; CATDS: 7.0892729990410901E-3,0.671 µM
same,potency estimated from few doses,"FYN; compound concentrations: 100 nM and 1000 nM (sheet 'Samples'), CATDS: 8.8706126087949692E-3",0.276 µM
same,potency estimated from few doses,"LYN; compound concentrations: 100 nM and 1000 nM (sheet 'Samples'), CATDS: 6.9772111779179699E-3",0.724 µM
same,potency estimated from few doses,PDGFRB,1.03 µM
same,potency estimated from few doses,"ULK1; compound concentrations: 100 nM and 1000 nM (sheet 'Samples'), CATDS: 1.40188360119969E-2",0.0778 µM
CCn1c(-c2nonc2N)nc2c(C#CC(C)(C)O)nc(OC[C@@H](N)c3ccccc3)cc21 [GSK938890A],potency estimated from few doses,PRKG1; CATDS: 5.6529109044468798E-2,0.866 µM
O=C1N=C(NCCc2ccc(Cl)cc2)S/C1=C\c1ccc2ncccc2c1 [RO4498479-000],potency estimated from few doses,"AXL; compound concentrations: 100 nM and 1000 nM (sheet 'Samples'), CATDS: 1.04698651204191E-2",0.5 µM
same,potency estimated from few doses,"CSK; compound concentrations: 100 nM and 1000 nM (sheet 'Samples'), CATDS: 1.24616497834408E-2",0.349 µM
same,potency estimated from few doses,"EPHA1; compound concentrations: 100 nM and 1000 nM (sheet 'Samples'), CATDS: 1.45728088711572E-2",0.262 µM
same,potency estimated from few doses,"EPHB3; compound concentrations: 100 nM and 1000 nM (sheet 'Samples'), CATDS: 7.7760925850710602E-3",1.11 µM
same,potency estimated from few doses,"FRK; compound concentrations: 100 nM and 1000 nM (sheet 'Samples'), CATDS: 1.0205973298365501E-2",0.53 µM
same,potency estimated from few doses,"FYN; compound concentrations: 100 nM and 1000 nM (sheet 'Samples'), CATDS: 1.0262385049400099E-2",0.523 µM
same,potency estimated from few doses,"LYN; compound concentrations: 100 nM and 1000 nM (sheet 'Samples'), CATDS: 9.5944426584782493E-3",0.613 µM
same,potency estimated from few doses,"PIK3CG; compound concentrations: 100 nM and 1000 nM (sheet 'Samples'), CATDS: 8.5012457956318496E-3",0.843 µM
same,potency estimated from few doses,"ULK1; compound concentrations: 100 nM and 1000 nM (sheet 'Samples'), CATDS: 1.00048929217101E-2",0.555 µM
Cn1ncc2c(N)ncnc21 [SKF-18267],potency estimated from few doses,"AXL; compound concentrations: 100 nM and 1000 nM (sheet 'Samples'), CATDS: 4.1647880989247304E-3",1.21 µM
same,potency estimated from few doses,CDC42BPA,1.37 µM
same,potency estimated from few doses,CDC42BPG,0.7 µM
same,potency estimated from few doses,CDK2; CATDS: 5.1697348126272004E-3,0.762 µM
same,potency estimated from few doses,CDK9,0.974 µM
same,potency estimated from few doses,"CIT; compound concentrations: 100 nM and 1000 nM (sheet 'Samples'), CATDS: 4.0396253783402704E-3",1.3 µM
same,potency estimated from few doses,"CSK; compound concentrations: 100 nM and 1000 nM (sheet 'Samples'), CATDS: 4.6419413759929496E-3",0.948 µM
same,potency estimated from few doses,"EPHA1; compound concentrations: 100 nM and 1000 nM (sheet 'Samples'), CATDS: 6.5055673029188101E-3",0.506 µM
same,potency estimated from few doses,"EPHB3; compound concentrations: 100 nM and 1000 nM (sheet 'Samples'), CATDS: 3.3263666790724102E-3",2.29 µM
same,potency estimated from few doses,"FRK; compound concentrations: 100 nM and 1000 nM (sheet 'Samples'), CATDS: 7.1234836872725703E-3",0.436 µM
same,potency estimated from few doses,"FYN; compound concentrations: 100 nM and 1000 nM (sheet 'Samples'), CATDS: 7.0897882723323898E-3",0.44 µM
same,potency estimated from few doses,"LYN; compound concentrations: 100 nM and 1000 nM (sheet 'Samples'), CATDS: 5.9641678427723097E-3",0.586 µM
same,potency estimated from few doses,"MTOR; compound concentrations: 100 nM and 1000 nM (sheet 'Samples'), CATDS: 1.26439105920185E-2",0.192 µM
same,potency estimated from few doses,"PIK3CG; compound concentrations: 100 nM and 1000 nM (sheet 'Samples'), CATDS: 9.5970287600273298E-3",0.28 µM
same,potency estimated from few doses,PKN2; CATDS: 4.0047157593236004E-3,1.33 µM
same,potency estimated from few doses,PRKG1; CATDS: 4.7487342618258797E-3,0.904 µM
same,potency estimated from few doses,"ROCK1; compound concentrations: 100 nM and 1000 nM (sheet 'Samples'), CATDS: 4.4818399275614899E-3",1.02 µM
same,potency estimated from few doses,"ULK1; compound concentrations: 100 nM and 1000 nM (sheet 'Samples'), CATDS: 3.78452040785661E-3",1.55 µM
CCn1c(-c2nonc2N)nc2c(C#CCN)ncc(OCCCN)c21.O=C(O)C(F)(F)F [GSK561866B],potency estimated from few doses,PKN2; CATDS: 7.8850535448236003E-2,1.51 µM
same,potency estimated from few doses,"ROCK1; compound concentrations: 100 nM and 1000 nM (sheet 'Samples'), CATDS: 8.4465602866789904E-2",1.01 µM
